Consider 13 compounds from PubChem BioAssay (NCI).

The panel holds about 83,000 compounds, 20% with a hit somewhere; the sample as a whole holds those more often.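 A percent growth of 40 corresponds to 60% growth inhibition; 0 means no net growth; -100 means all cells died. Active threshold: below 10.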 A number with no mark means an inactive call. Active and inactive are the calls of the source.

Among the test systems are HCT-15 colon; HT29 colon; SNB-75 CNS; SNB-19 CNS; U251 CNS; PC-3 prostate; SK-MEL-5 melanoma; UACC-62 melanoma; LOX IMVI melanoma; SK-MEL-28 melanoma.
Common to all, as to assay: NCI-60 one-dose screen, 48 h (100 = growth as untreated, 0 = no growth, -100 = all killed)
Holding throughout (conditions): 10 µM unless noted

For `CCCCCCNC(=O)Oc1ccc(/C(=C(/C)c2ccccc2)c2ccc(OCCN(C)C)cc2)cc1`, the growth in the assay on HCT-15 colon was -32.3% (active); in the assay with HT29 colon, -25.6% (active); with SNB-75 CNS it was 73.5%; with SNB-19 CNS, 64.4%; in the assay on U251 CNS, 54.7%; in the assay with PC-3 prostate, 70.6%. Further, the results for the growth with SK-MEL-5 melanoma, in the assay with UACC-62 melanoma and in the assay with LOX IMVI melanoma were 78.2%, 52.8% and 13.8%, respectively.
Regarding `COc1cc(O)c2c(c1)/C=C/C[C@H](O)[C@H](O)C(=O)/C=C\C[C@H](C)OC2=O`, the growth in the assay with HCT-15 colon was -47.5% (active); in the assay with HT29 colon, 1.76% (active); in the assay on SNB-75 CNS, -2.99% (active); in the assay with SNB-19 CNS, 52.3%; in the assay on U251 CNS it was 34.6%; in the assay with PC-3 prostate it was 42.6%. For the same compound, the growth is -57.9% (active) in the assay on SK-MEL-5 melanoma, -16.3% (active) in the assay on UACC-62 melanoma and -42.7% (active) in the assay with LOX IMVI melanoma.
For the compound `CC(=O)Nc1ccc(NC(=O)Nc2cccc(-c3nc(-c4ccc(NC(=O)c5cccs5)cc4Cl)no3)c2)cc1C(F)(F)F`, the growth in the assay on HCT-15 colon was 20.2%; in the assay with HT29 colon, -36.4% (active); with SNB-75 CNS, -73.2% (active); in the assay with SNB-19 CNS, -33.7% (active); in the assay on U251 CNS, -57.4% (active); with PC-3 prostate, -64.5% (active). For the same compound, the growth with SK-MEL-5 melanoma was -77.8% (active); with UACC-62 melanoma, -82.4% (active); in the assay with LOX IMVI melanoma, -88% (active).
As for `COc1ccc(NC(=O)Cn2cc(CN3C(=O)c4ccc([N+](=O)[O-])cc4C3=O)nn2)cc1`, the growth is 98.2% in the assay on HCT-15 colon; 109% in the assay with HT29 colon; 73.9% in the assay on SNB-75 CNS; 93.6% in the assay on SNB-19 CNS; 100% in the assay with U251 CNS; 98.6% in the assay with PC-3 prostate. For the same compound, the growth was 102% in the assay on SK-MEL-5 melanoma, 91.3% in the assay on UACC-62 melanoma, 97.7% in the assay on LOX IMVI melanoma and 110% in the assay on SK-MEL-28 melanoma.
Consider `COc1cc(C(=O)C[n+]2ccc3ccccc3c2)cc(OC)c1OC`, for which the growth in the assay with HCT-15 colon is 98%; with HT29 colon, 95.2%; in the assay with SNB-75 CNS it was 90%; in the assay with SNB-19 CNS, 93.5%; with U251 CNS, 98.3%; in the assay on PC-3 prostate, 88.8%. Further, the growth with SK-MEL-5 melanoma is 99.8%; with UACC-62 melanoma, 91.4%; in the assay with LOX IMVI melanoma, 97.4%; in the assay on SK-MEL-28 melanoma, 106%.
Take `O=c1cc(-c2ccccc2)nc2sc(-c3c[nH]c4ccc(Br)cc34)nn12`: the growth is 91.6% with HCT-15 colon; 102% with HT29 colon; 108% in the assay with SNB-75 CNS; 88.4% with SNB-19 CNS; 100% with U251 CNS; 85.4% with PC-3 prostate. In addition, the growth in the assay on SK-MEL-5 melanoma was 98.9%; with UACC-62 melanoma, 87.4%; in the assay on LOX IMVI melanoma it was 102%; in the assay with SK-MEL-28 melanoma, 93.9%.
`O=C(Nc1ccc(-c2nc(-c3cccc(O)c3)c(-c3ccnc(Br)c3)[nH]2)cc1)c1ccccc1`: the growth was 7.12% (active) in the assay on HCT-15 colon; 12.2% with HT29 colon; -2.13% (active) in the assay with SNB-75 CNS; 23.3% in the assay on SNB-19 CNS; 20.8% in the assay with U251 CNS; 6.14% (active) in the assay with PC-3 prostate. Moreover, the growth is -67% (active) in the assay on SK-MEL-5 melanoma, 22.1% in the assay on UACC-62 melanoma and 3.27% (active) in the assay with LOX IMVI melanoma.
Turning to `CCCCCCNC(=O)Oc1ccc(/C(=C(/C)c2ccc(OC)cc2)c2ccc(OCCN3CCCC3)cc2)cc1`, the growth is 17.3% in the assay with HCT-15 colon; 13.9% in the assay with HT29 colon; 85.5% in the assay with SNB-75 CNS; 72.2% in the assay on SNB-19 CNS; 58.6% with U251 CNS; 67.7% in the assay with PC-3 prostate. The growth in the assay on SK-MEL-5 melanoma was 53.7%; with UACC-62 melanoma, 74.2%; in the assay with LOX IMVI melanoma, -39.1% (active); in the assay on SK-MEL-28 melanoma it was 60.3%.
Take `CCN1CCN(c2cc(C(=O)Nc3nc4ccc(Oc5ccnc(C(=O)NC)c5)cc4s3)cc(C(F)(F)F)c2)CC1`: the growth is 26.9% in the assay on HCT-15 colon; 18.5% with HT29 colon; 88.7% in the assay on SNB-75 CNS; 111% in the assay on SNB-19 CNS; 76.8% in the assay with U251 CNS; 55.6% in the assay with PC-3 prostate. In addition, the growth is 63.6% in the assay with SK-MEL-5 melanoma, 90.7% with UACC-62 melanoma, 34.6% in the assay with LOX IMVI melanoma and 76.8% in the assay with SK-MEL-28 melanoma.
Regarding `N/C(=N\OC(=O)CSc1nc2ccccc2s1)c1ccc(Cl)cc1`, the growth in the assay on HCT-15 colon was 101%; in the assay with HT29 colon it was 103%; in the assay on SNB-75 CNS it was 88.7%; with SNB-19 CNS, 99.4%; with U251 CNS, 96.8%; with PC-3 prostate, 99.9%. The growth with SK-MEL-5 melanoma is 100%; in the assay with UACC-62 melanoma, 87.8%; in the assay with LOX IMVI melanoma, 99.7%; in the assay on SK-MEL-28 melanoma, 106%.
As to `CCC(C)[C@H]1OC(=O)[C@H](C(C)C)N(C)C(=O)[C@@H](C(C)C)OC(=O)[C@H](C(C)C)N(C)C(=O)[C@@H](C(C)CC)OC(=O)[C@H](C(C)C)N(C)C1=O` (stereo not given in full), the growth was 11.4% in the assay with HCT-15 colon; 6.93% (active) in the assay with HT29 colon; -2.11% (active) in the assay on SNB-75 CNS; 18.1% with SNB-19 CNS; 12.5% in the assay on U251 CNS; 12.1% in the assay on PC-3 prostate. The growth with SK-MEL-5 melanoma is -31.5% (active); in the assay with UACC-62 melanoma, 6.11% (active); in the assay on LOX IMVI melanoma, 7.89% (active).
Regarding `Cn1cc(-c2nn3cc(-c4cccnc4)nc3s2)c2cc(F)ccc21`, the growth was 60% with HCT-15 colon; 67.1% in the assay on HT29 colon; 86.9% with SNB-75 CNS; 84.7% in the assay with SNB-19 CNS; 96.8% with U251 CNS; 79.4% in the assay with PC-3 prostate. The growth in the assay with SK-MEL-5 melanoma was 94.3%; in the assay with UACC-62 melanoma, 62.2%; in the assay on LOX IMVI melanoma it was 85.7%; with SK-MEL-28 melanoma, 81.7%.
For `Cc1ccc(/C=C/CC(=O)Nc2ccc(C(=O)Nc3ccc(F)cc3N)cc2)cn1`, the growth with HCT-15 colon was 79.5%; in the assay with HT29 colon it was 36.1%; in the assay with SNB-75 CNS it was 74.8%; in the assay with SNB-19 CNS, 73.7%; in the assay with U251 CNS, 61.1%; with PC-3 prostate, 53%. The growth in the assay with SK-MEL-5 melanoma was 69.3%; in the assay on UACC-62 melanoma, 51.3%; in the assay with LOX IMVI melanoma, 49.3%; with SK-MEL-28 melanoma, 55.6%.
